# In the library only some 9.9% were active in any assay of this set; here they are far more common.
# ALDH1A1 inh – qHTS Assay for Inhibitors of Aldehyde Dehydrogenase 1 (ALDH1A1); actives 7.3% (n = 220,000); Potency, µM (doses to about 75.3 µM), most hits filed as inhibitors; Purified ALDH1A1, NADH fluorescence, propionaldehyde substrate; Aldehyde dehydrogenase 1A1 (Homo sapiens), P00352; active means well fitted inhibition curve with a large enough effect, not every such curve was filed as active; inconclusive means small, poorly fitted or top-dose-only effect, or another doubt; inactive means no such curve, though single readings can be large or run the other way
# Tau fibril ThT – qHTS for Inhibitors of Tau Fibril Formation, Thioflavin T Binding. Potency, µM (doses to about 57.4 µM), usual class: inhibitors. actives 2.1% (n = 270,000). AID 1460, 2008. Microtubule-associated protein tau (Homo sapiens), P10636. recombinant tau K18 P301L, heparin-induced fibrillization, ThT fluorescence; further: nearly all actives have a fitted effect of over 55% in size
# Target sequence (P10636 561-689 P618L limits assumed): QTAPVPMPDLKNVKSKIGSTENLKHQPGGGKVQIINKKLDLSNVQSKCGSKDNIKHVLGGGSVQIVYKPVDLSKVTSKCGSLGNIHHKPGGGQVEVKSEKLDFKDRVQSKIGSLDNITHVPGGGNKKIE
#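 Fibril formation assay: tau K18 P301L at 15 uM with trace Alexa 594 label, heparin inducer 20 uM, pH 7 sodium acetate buffer, 37 C for 6 hr; endpoint ThT signal.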
# HPGD block – qHTS Assay for Inhibitors of HPGD (15-Hydroxyprostaglandin Dehydrogenase). actives 4.3% (n = 150,000). 15-hydroxyprostaglandin dehydrogenase [NAD(+)] (Homo sapiens), P15428. purified HPGD, NADH fluorescence kinetic, PGE2 substrate. Potency, µM, most hits filed as inhibitors. AID 894, 2007; active means well fitted inhibition curve with a large enough effect, not every such curve was filed as active; inconclusive means small, poorly fitted or top-dose-only effect, or another doubt; inactive means no such curve, though single readings can be large or run the other way
# Target sequence (P15428 whole entry, looked up): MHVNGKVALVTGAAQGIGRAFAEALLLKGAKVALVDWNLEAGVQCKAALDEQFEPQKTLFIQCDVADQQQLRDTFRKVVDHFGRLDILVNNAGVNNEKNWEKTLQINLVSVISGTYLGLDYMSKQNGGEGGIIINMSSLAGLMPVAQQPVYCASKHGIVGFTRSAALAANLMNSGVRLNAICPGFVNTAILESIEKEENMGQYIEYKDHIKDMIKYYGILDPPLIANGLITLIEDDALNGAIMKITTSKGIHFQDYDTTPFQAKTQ
#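 NADH formation kinetics: reaction with 30 uM PGE2 and 1 mM NAD+ (final), 20 nM enzyme, Tris-HCl pH 8 with Tween 20, after 15 min compound preincubation at room temperature. Fluorescence change, last versus first of five reads.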
# JMJD2E inh – qHTS Assay for Inhibitors of Human Jumonji Domain Containing 2E (JMJD2E) | Potency, µM (titrated, usually from 57.1 µM), hits mostly inhibitors | JMJD2E catalytic domain, FDH-coupled NADH fluorescence (FDH is formaldehyde dehydrogenase) | AID 2147, 2009 | actives 1.6% (n = 230,000) | Lysine-specific demethylase 4E (Homo sapiens), B2RXH2; active means well fitted inhibition curve with a large enough effect, not every such curve was filed as active; inconclusive means small, poorly fitted or top-dose-only effect, or another doubt; inactive means no such curve, though single readings can be large or run the other way; further: nearly all actives have a fitted effect of over 50% in size
# Tau fluor counter – Counterscreen qHTS for Inhibitors of Tau Fibril Formation, Fluorescence Polarization | AID 1463, 2008 | tau K18 P301L Alexa594 fluorescence, heparin fibrillization | actives 0.93% (n = 280,000) | Potency, µM (top dose mostly 57.7 µM); further: nearly all actives have a fitted effect of over 55% in size
#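 Human tau K18 P301L (15 uM unlabeled, 0.24 uM Alexa 594-labeled) in 100 mM sodium acetate pH 7 with 20 uM heparin, 6 hr at 37 C. ThT 30 uM added, 1 hr ambient; Alexa 594 FP and total fluorescence read at 555/632 nm.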
# Tau FP inhib – qHTS for Inhibitors of Tau Fibril Formation, Fluorescence Polarization | Microtubule-associated protein tau (Homo sapiens), P10636 | K18 P301L tau heparin fibrillization, Alexa594 FP, 6 h | actives 0.39% (n = 280,000) | Potency, µM (series often up to 57.7 µM), actives largely listed as inhibitors; further: nearly all actives have a fitted effect of over 55% in size
#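 Human K18 P301L fragment (15 uM unlabeled plus 0.24 uM Alexa 594-labeled) in 100 mM sodium acetate pH 7 with compound, aggregation induced by 20 uM heparin for 6 hr at 37 C. ThT (30 uM) added for 1 hr, then Alexa 594 FP read.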
# A number is an active result; n = inactive; u = inconclusive; x = not tested or not shown; [ ] = dose if it differs, or a comment. Unless noted, the call rests on the fitted dose curve; in most records, active means well fitted curve in the direction sought with a large enough effect; inconclusive means small, poorly fitted or top-dose-only effect, or another doubt; inactive means no such curve, though single readings can be large; an effect the other way counts as inactive or inconclusive.
SMILES,ALDH1A1 inh,Tau fibril ThT,HPGD block,JMJD2E inh,Tau fluor counter,Tau FP inhib
Nc1ccccc1Nc1ccccc1,u,u,n,u,n,n
COCCNC(=O)Cn1cc(/C=N/NC(=O)c2ccc(Oc3ccc(O)cc3)cc2)c2ccccc21,n,u,x,n,18µM[quencher],n
CCOc1ccc(NC(=S)N(C)C)cc1,n,n,x,n,n,n
CCC(=O)N(Cc1cc(=O)[nH]c2ccccc12)c1cccc(C)c1,39.8µM,n,u,n,n,n
C=CCn1c(SCc2c(C)noc2C)nc2cc(C(=O)O)ccc2c1=O,n,n,n,n,n,n
O=C(c1ccc2c3c(cccc13)CC2)N1CCOCC1,14.1µM,n,11.2µM,u,n,n
COCCN(C(=O)CSc1nnc(-c2cccc(OC)c2)n1C)c1c(N)n(Cc2ccccc2)c(=O)[nH]c1=O,n,n,x,n,n,n
Cc1cccc(CSCCNC(=O)CCSc2ccccc2)c1,u,n,28.2µM,n,n,n
COc1cccc(/C=N/NC(=O)c2cnccn2)c1O,x,u,x,11.2µM,n,n
COc1cc(CC(=O)OCC(=O)Nc2ccc(S(=O)(=O)N3CCCC3)cc2)cc(OC)c1OC,20µM,n,n,n,n,n
Cc1ccc2[nH]c(=O)c(C(c3nnnn3Cc3ccccc3)N3CCc4ccccc43)cc2c1 (stereo not given),u,20µM,u,u,u,u
O=C(Nc1nccs1)c1sc2cc(Cl)ccc2c1Cl,u,u,u,u,n,u
CN(C)S(=O)(=O)N1CCCC(C(=O)c2ccc(C(F)(F)F)cc2)C1 (stereo not given),n,n,x,n,n,n
Cc1cccc(NC(=O)c2sc3nc4c(cc3c2N)CN(C(C)C)CC4)c1,x,13µM,x,x,18µM[quencher],n
C=CCn1c(NC(=O)CC)c(C(=O)OCC)sc1=S,u,n,20µM,n,n,n
Cc1ccccc1Nc1nnc(SCc2cc(=O)n3ccsc3n2)s1,u,u,28µM,u,n,n
CCOC(=O)c1c(C)[nH]c(CCC(=O)Nc2cc(C)cc(C)c2)c1C,x,n,x,x,u,n
COc1ccc(CNC(=O)CN2C(=O)CSc3ccc(S(=O)(=O)N4CCCC4)cc32)cc1,x,n,x,x,n,n
COc1ccccc1C(=O)NCc1ccc(-c2nc3ccccc3s2)cc1,u,n,18µM,u,n,n
Cc1nnc(NC(=O)C2CCN(c3cnccn3)CC2)s1,n,n,n,n,n,n
Cc1c(C(=O)N(C)C)sc2c1c(=O)n(-c1ccc(Cl)c(Cl)c1)c(=O)n2CC(=O)Nc1ccc(Br)cc1F,x,u,x,x,n,n
CC(C)c1ccc(/C=N/N2CCN(c3ccccn3)CC2)cc1,n,12.6µM,x,n,u,n
CCOc1ccc(C(c2c(O)cc(C)n(CCOC)c2=O)N2CCN(c3ccccc3)CC2)cc1 (stereo not given),x,u,x,x,n,n
O=C(NNC(=S)Nc1ccccc1)c1ccncc1,u,n,n,n,n,n
O=C(CSc1nnnn1-c1ccc2c(c1)OCCO2)OC1CCCCC1,5µM,n,n,n,n,n
Cc1cccc(N2CCN(C(=O)CCS(=O)(=O)c3ccc4c(c3)CC(=O)N4C)CC2C)c1 (stereo not given),x,u,x,x,n,n
COc1ccc(C(=O)N/N=C/c2c(CO)cnc(C)c2O)cc1,u,n,x,u,n,n
COc1cccc(C(=O)Nc2ccccc2C(=O)OCc2cc(=O)n3c4c(sc3n2)CCCC4)c1,x,n,x,x,n,n
CCCN(CCC)CC(O)Cn1cc(/C=C/C(=O)c2ccccc2)c2ccccc21 (stereo not given),u,u,x,n,u,n
COc1ccc(/C=N/NC(=O)C[n+]2ccccc2)c(OC)c1,n,n,x,n,n,n

# Compound activity as filed in PubChem.
